High-throughput results deposited in PubChem BioAssay by ICCB-Longwood Screening Facility, Harvard Medical School.
Bm FixLJ act: activators of Burkholderia fixLJ two-component system; B. multivorans fixK-promoter GFP reporter, 18 h; hits give high values; z-score (test concentration not listed); 29,000 tested, 0.3% active;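 active means replicate mean overnight rise in green fluorescent reporter signal, 3 or more SD over negative controls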
Numbers stand for hits; i = inactive; ! = repeats disagree. Only a selection was taken, and hits are over-represented in it overall.

SMILES	Bm FixLJ act
CCCN(CCC)CCCNC(=O)Cn1ncc2c3ccccc3n(Cc3ccc(F)cc3)c2c1=O	i
CCOc1ccc(-n2c(=O)c3c(C)c(C)sc3n(CC(=O)N(CC)Cc3ccccc3)c2=O)cc1	i
O=C1c2[nH]nc(-c3ccccc3O)c2C(c2cccc(O)c2)N1Cc1cccnc1 (configuration not stated)	i
O=C(C1CC1)N1CCc2cc(Br)cc(S(=O)(=O)N3CCN(c4cccc(Cl)c4)CC3)c21	i
Cc1cn2c(=O)cc(COc3ccc(NC(=O)c4cccc(F)c4)cc3)nc2s1	i
CN1CC(=O)N2CCN(Cc3nn(C)c4cccc(Cl)c34)CC2C1=O (configuration not stated)	i
CCOc1cc(C)c(Cl)cc1S(=O)(=O)N1CCC(CO)CC1	i
CCCCN(CCCNC(=O)c1cc(Nc2cccc(SC)c2)nc2ccccc12)Cc1ccccc1	3.17
CC1CCCCN1CCCNC(=O)Cn1ncc2c3ccccc3n(Cc3ccccc3F)c2c1=O (configuration not stated)	i
O=C1NCCC1NC(=O)N1CCN(Cc2ccc(Cl)c(Cl)c2)CC1 (configuration not stated)	i
Cc1cn2c(=O)cc(COc3ccc(NC(=O)c4ccccc4C)cc3)nc2s1	3.44
Cc1c(C)c2c(c(C)c1O)CCC(C)(C(=O)N(C)CCCn1cccn1)O2 (configuration not stated)	i
O=c1oc2ccc3ccccc3c2cc1-c1nnc(Nc2ccccc2F)s1	i
Cn1c(Cn2cccn2)nnc1C1CCN(CCC2CCCCC2)CC1	i
Cc1ccc(CCC(=O)NC2CCOCC2Oc2ccc(CO)cc2)cc1 (configuration not stated)	i
COc1ccc(C(=O)NC2COCC2Cc2ccncc2)cc1OC (configuration not stated)	i
Cc1ccc2nc(-c3ccc(NC(=O)C(F)(F)F)cc3)sc2c1	i
Cc1cc(CC2CN(C(=O)c3cc4c(cc3C)OCCO4)CC2O)n[nH]1 (configuration not stated)	i
COc1ccccc1C(=O)Nc1ccc(OCc2cc(=O)n3cc(C)sc3n2)cc1	i
COCC(NC(=O)c1ccc(N(C)S(C)(=O)=O)cc1)c1ccnn1C (configuration not stated)	i
COc1ccc(CNC(=O)c2cc(Nc3ccc(OC)cc3OC)nc3ccccc23)cc1	i
COCCN1CCC(C(=O)Nc2c3c(nn2C)CSC3)C1 (configuration not stated)	i
O=C(Cn1ncc2c3ccccc3n(Cc3ccc(Cl)cc3)c2c1=O)NCCCc1ccccc1	i
Cc1cccc(C(=O)N2CCCC3(CCC(=O)N(Cc4cnc(C)cn4)C3)C2)c1 (configuration not stated)	i
CN(Cc1ccon1)C(=O)C1CCN(c2ccc(C(F)(F)F)cn2)C1 (configuration not stated)	i
SMILES	Bm FixLJ act
CC(=O)c1cccc(NC(=O)Cn2cnc3c2c(=O)n(C)c(=O)n3C)c1	i
CSc1cccc(Nc2cc(C(=O)NCCc3ccc(Cl)cc3)c3ccccc3n2)c1	i
CCC(=O)N1CCc2cc(Br)cc(S(=O)(=O)N3CCN(c4ccccc4)CC3)c21	i
COc1cccc(CN(C)C(=O)NC(C)c2n[nH]c(C)n2)c1 (configuration not stated)	i
CCOCC1(CNC(=O)c2nnc3nc(C)ccn23)CCC1	i
Cn1c(=O)c2nc3ccc(NC(=O)C(F)(F)F)cc3nc2n(C)c1=O	13.8
CCOc1ccc2cc(-c3nnc(Nc4ccc(C)cc4)s3)c(=O)oc2c1	i
CC(C)N(Cc1ccccc1)C(=O)Cn1ncc2c3ccccc3n(Cc3ccccc3)c2c1=O	i
COc1ccc(C2=NC(c3ccccc3)=Nc3ccc(C)cc3N2)cc1	i
Cc1ccc(Cn2c3ccccc3c3cnn(CC(=O)Nc4cc(Cl)ccc4C)c(=O)c32)cc1	i
NC(CO)C(=O)NNCc1ccc(O)c(O)c1O (configuration not stated)	3.05!
CC(=O)Nc1ccc2nc(CN3Cc4cnc(C(C)(C)C)nc4C3)ccc2c1	i
CNc1ncccc1C(=O)NC1CCOCC1Oc1ccc(CO)cc1 (configuration not stated)	i
CCN(CC)CCCNC(=O)Cn1ncc2c3ccccc3n(Cc3ccccc3)c2c1=O	i
CNC(=O)CCc1ccccc1NC(=O)c1ccc(N2CCN(C)CC2)cc1	i
O=C(NCc1cc(-c2ccc(F)cc2)no1)C1CCCCn2nnnc21 (configuration not stated)	i
Cc1csc(SCC(=O)NCCc2noc(C3CCCO3)n2)n1 (configuration not stated)	i
CCCc1nc(C)cc(NCc2ccc3c(c2)n(C)c(=O)n3C)n1	i
CC(C)n1ccnc1CNC(=O)C1OCC(=O)NC1c1ccccc1 (configuration not stated)	i
COc1ccc(O)c(C2=Nc3ccccc3N=C(c3ccccc3)C2)c1	3.7
O=C(C1=Cc2ccccc2OC=C1)N1CCCN(C(=O)c2cc(C3CC3)[nH]n2)CC1	i
CN(C)C(=O)N1CCC(C(=O)NCCCSCc2ccc(F)cc2)CC1	i
Cc1cc(=O)[nH]c(SC(C)C(=O)N2CCC(Cc3noc(C)n3)CC2)n1 (configuration not stated)	i
CCCCN(C)CCCNC(=O)Cn1ncc2c3ccccc3n(Cc3cccc(Cl)c3)c2c1=O	6.4
O=C(Cn1ncc2c3ccccc3n(Cc3cccc(Cl)c3)c2c1=O)NCCCN1CCCCC1	16.1
SMILES	Bm FixLJ act
O=C(Cn1ncc2c3ccccc3n(Cc3cccc(Cl)c3)c2c1=O)NCCCc1ccccc1	19.5
CCCCN(CC)CCCNC(=O)Cn1ncc2c3ccccc3n(Cc3ccc(F)cc3)c2c1=O	i
COc1ccc(OC)c(Nc2cc(C(=O)NCc3ccccc3)c3ccccc3n2)c1	4.2
COc1ccnc(C(=O)NC(Cn2cccn2)c2ccccc2)c1 (configuration not stated)	i
CCOc1ccc(-n2c(=O)c3c(C)c(C)sc3n(CC(=O)c3ccccc3)c2=O)cc1	3.22
COc1ccc(Nc2cc(C(=O)NCCc3ccc(C)cc3)c3ccccc3n2)c(OC)c1	i
CC(=O)N1CCc2cc(Br)cc(S(=O)(=O)N3CCN(c4cccc(C(F)(F)F)c4)CC3)c21	3.26
COCCCN1CCOC2(CCN(C(=O)Cc3ccsc3)CC2)CC1=O	i
Cc1cc(C)n(C2CN(C(=O)c3cccc(-c4nc(C)c(C)s4)c3)C2)n1	i
Cc1ccccc1Cn1c2ccccc2c2cnn(CC(=O)NCc3cccc(Cl)c3)c(=O)c21	i
Cc1ccc2nc(CN3CCC(c4ccnc(C)n4)CC3)[nH]c2c1	i
Cc1ccc(-n2c(=O)c3c(C)c(C)sc3n(CC(=O)c3ccc(Cl)cc3)c2=O)cc1C	i
CN(Cc1cn[nH]c1C(=O)O)C1CCN(Cc2ccccc2)C1 (configuration not stated)	i
Cc1ccc(C2(CN(C)Cc3ccc4nsnc4c3)CCNCC2)nc1	i
Cn1nc(CNC(=O)C2CCCCn3nnnc32)c2c(Cl)cccc21 (configuration not stated)	3.32
Cc1cccc(C2=Nc3ccccc3N=C(c3cc(Cl)ccc3O)C2)c1	i
O=c1oc2cc(O)ccc2cc1-c1nnc(Nc2ccccc2F)s1	23.4
COCCNC(=O)c1cccc(NC(=O)C2CCNCC2)c1C	i
CN(Cc1ccccc1)C(=O)Cn1ncc2c3ccccc3n(Cc3cccc(Cl)c3)c2c1=O	5.53
COc1ccc(Nc2cc(C(=O)NCCCN(C)C3CCCCC3)c3ccccc3n2)cc1	i
COc1cc(C(=O)N2CCCN(C(=O)Nc3ccccc3)CC2)ccn1	i
